HSF1 inh: HSF1 inhibition | AID 2098 | 300,000 tested, 0.77% active | NIH3T3-HGL HSE-luciferase, MG132-induced, luminescence 8 h; stronger effect = lower value | activity change, negative = inhibition, % at 7.5 µM (by protocol);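 active = more than half of replicate wells show activity change below -50%, luminescence cut by over half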;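 also: luciferase reports HSF-1 transcriptional activity via heat shock element; 0% = median of DMSO wells and -100% = zero luminescence signal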
HSP90 inh: HSP90 refolding inhibition in rabbit reticulocyte lysate; luciferase refolding luminescence, 3 h; inhibition, % at 5.6 µM; 290,000 tested, 0.91% active;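 active = inhibition above the screen-wide mean plus 3 SD, computed separately per campaign, cut at about 16% in these data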;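 also: 0% = DMSO wells and 100% = 60 µM geldanamycin wells; inhibitors lower the luminescence because luciferase stays unfolded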
HIF activator: HIF pathway transcriptional activation. U2OS HRE-luciferase reporter, luminescence; normalized: DMSO 0%, desferrioxamine 100%. activation, % at 7.5 µM (by protocol). 300,000 tested, 0.32% active. AID 1910;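 active = mean activation of at least 10% of the iron chelator positive control signal, with at least half of replicates also reaching 10%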
ARNT TACC3 PPI: ARNT/TACC3 interaction disruption; AlphaScreen His-ARNT PAS-B/GST-TACC3 binding, luminescence; TACC3 fragment carries E629A point mutation; inhibition, % at 9.99 µM; 390,000 tested, 0.66% active; AID 623870;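 active = mean inhibition of replicates at least 50% and at least half of replicates each reaching 50%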;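 also: 0% = complete ARNT plus TACC3 wells and 100% = ARNT alone without TACC3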
HSF1 activator: increases HSF-1 driven luciferase reporter signal; NIH3T3-HGL HSF-1 luciferase reporter, MG132, 8 h; 100% = twice DMSO control signal; activation, % at 9 µM; 300,000 tested, 1.7% active; AID 504408;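 active = mean replicate activation of at least 50% with a set share of replicates each reaching 50%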;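 also: 0% = median of the neutral control wells and 100% = twice that signal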
* = called active by the depositor; . = not tested or not shown. An excerpt weighted towards active compounds, which were near 3.1% of everything screened.

SMILES | HSF1 inh | HSP90 inh | HIF activator | ARNT TACC3 PPI | HSF1 activator
C[C@H]1CN([C@@H](C)CO)C(=O)c2cccc(NC(=O)NC3CCCCC3)c2O[C@@H]1CN(C)Cc1ccc(C(=O)O)cc1 | . | . | . | -8 | .
CN1C(=O)C2C(c3ccc(N(C)C)cc3)=NN(Cc3ccccc3)C2C1=O (stereo not given) | 29 | 4 | 3 | 18 | 75*
CCc1cc[n+](CC(=O)Nc2ccc(Cl)cc2Cl)cc1 | -72* | 1 | 0 | . | -77
Cc1ccc(NC(=O)COc2ccccc2C=O)cc1Cl | 44 | -1 | 4 | -2 | 80*
CCc1sc(C(=O)Nc2ncccc2C)cc1C | -1 | -3 | 2 | . | -3
COc1ccccc1NC(=O)Nc1ccc2c(c1)C(=O)N(C)C[C@@H](OC)[C@H](C)CN(C)[C@@H](C)CO2 | . | . | . | -1 | .
COc1ccc(C2N(c3ccc(Cl)cc3)C(=O)C3CCCN32)cc1 (stereo not given) | 2 | -1 | 1 | 30* | -5
N/C(=N\OC(=O)Nc1ccccc1)c1ncc([N+](=O)[O-])s1 | 40 | 1 | 0 | -1 | 65*
CCOc1ccc(OCc2ccc(C(=O)NCC3CCCO3)o2)cc1 (stereo not given) | 4 | 16* | 0 | -38 | 2
NC(=O)c1nn(-c2ccccc2)nc1NC(=O)CN1CCCCC1 | 16 | 5 | 1 | 6 | 53*
CNC(=O)C[C@@H]1CC[C@@H]2[C@@H](COc3ccc(NC(=O)Nc4c(C)noc4C)cc3C(=O)N2C)O1 | . | . | . | -9 | .
CN(C)CC#Cc1ccc([C@H]2[C@H](CO)N3CCCCN(C(=O)Nc4ccccc4F)C[C@@H]23)cc1 | . | . | . | 4 | .
COc1ccc(C(=O)N/N=C/c2c(C)[nH]c(=O)[nH]c2=O)cc1 | -9 | 7 | 0 | 38* | -15
O=C(CSc1nnc(-c2ccccc2Cl)o1)N1CCOCC1 | 21 | 1 | 14* | 13 | 34
O=C(NCc1ccccc1)c1ncn(Cc2ccccc2)c1C(=O)NCc1ccccc1 | . | . | . | -10 | .
C[C@@H]1CN([C@@H](C)CO)S(=O)(=O)c2ccc(C#C[C@@H](C)O)cc2O[C@@H]1CN(C)CC1CCOCC1 | . | . | . | -5 | .
CCOC(=O)c1c(NC(C)=O)sc2c(O)cccc12 | 4 | -2 | -1 | -6 | 5
Clc1ccccc1Nc1nnc(-c2ccncc2)s1 | -2 | 22* | -1 | -3 | 31
CO[C@@H]1CN(C)C(=O)c2ccc(NS(=O)(=O)c3cccc(C)c3)cc2OC[C@H](C)NC[C@@H]1C | . | . | . | -6 | .
Cc1ccccc1CS(=O)(=O)c1ncc(Cl)c(C(=O)Nc2ccc(F)cc2)n1 | -12 | 0 | -3 | -4 | -28
C[C@@H]1CCCCO[C@@H](CN(C)C(=O)c2ccccc2)[C@H](C)CN([C@@H](C)CO)C(=O)c2cc(NC(=O)C3CCCCC3)ccc2O1 | . | . | . | -8 | .
COc1ccc(CN(C)C[C@@H]2Oc3c(NC(=O)c4cnccn4)cccc3C(=O)N([C@H](C)CO)C[C@H]2C)cc1 | . | . | . | 0 | .
Cn1c(SCC(=O)NCc2ccco2)nnc1-c1cccs1 | 22 | 1 | -9 | -2 | 55*
O=C(O)c1ccc(/C=N/Nc2ccc(C(F)(F)F)cn2)cc1 | 20 | 11 | 2 | 1 | 52*
CS(=O)(=O)c1cccc(C(=O)N(CCc2ccccc2)Cc2cccs2)c1 | -4 | -5 | 15* | -17 | 1
SMILES | HSF1 inh | HSP90 inh | HIF activator | ARNT TACC3 PPI | HSF1 activator
C[C@@H]1CN([C@H](C)CO)S(=O)(=O)c2ccc(C3=CCCCC3)cc2O[C@@H]1CN(C)S(=O)(=O)c1cn(C)cn1 | . | . | . | 0 | .
Cc1ccc(S(=O)(=O)c2ccc([N+](=O)[O-])cn2)cc1 | -84* | -2 | 3 | -7 | -88
O=C(N/N=C/c1ccccc1Cl)c1n[nH]c2c1CCCC2 | -67* | 20* | -1 | 2 | -72
COC/C=C/C1=CC2=CC(=O)C(C)(OC(=O)c3cnc4ccccc4n3)C(=O)C2=CN1CCCOC(C)C (stereo not given) | -3 | . | 0 | 11* | -10
O=C(CS(=O)c1ccc(C(F)(F)F)cc1[N+](=O)[O-])Oc1ccc(Cl)cc1 (stereo not given) | 65 | 7 | 3 | -5 | 73*
O=S(=O)(Nc1ncccn1)c1ccc(NC(=S)Nc2ccc(Cl)cc2)cc1 | 20 | 2 | 1 | -5 | 56*
O=C(CSC1=N/C(=C/c2ccco2)C(=O)N1c1ccc(OC(F)F)cc1)NC1CCS(=O)(=O)C1 (stereo not given) | 26 | 6 | 1 | 16 | 64*
CCOc1ccc(NC(=O)CCCNC(=O)Cn2cnc3sc(C)c(C)c3c2=O)cc1 | -64* | -4 | -28 | -7 | -70
CCN(CC)c1ccc(/C=C(/C#N)c2nc3ccccc3[nH]2)c(OC(C)C)c1 | -46 | 16* | 7 | -2 | -49
CCOC(=O)Cn1c(=O)oc2cc(S(=O)(=O)N3CCN(c4ccccn4)CC3)ccc21 | -4 | 2 | 0 | -9 | -8
C[C@@H]1CN([C@@H](C)CO)C(=O)c2cc(NC(=O)CCCN(C)C)ccc2O[C@@H](C)CCCCO[C@@H]1CN(C)S(=O)(=O)c1ccc(F)cc1 | . | . | . | -6 | .
O=C(NCc1ccco1)c1cc(-c2ccccc2)on1 | 10 | -3 | 12* | -10 | 50
Cc1ccc(S(=O)(=O)Nc2cc(-c3ccccc3)nn2C)cc1 | 7 | -1 | 0 | . | 33
C[C@H](CO)N1C[C@H](C)[C@@H](CN(C)Cc2ccncc2)OCCCC[C@H](C)Oc2ccc(N(C)C)cc2C1=O | . | . | . | 7 | .
CCC(=O)Nc1cccc(C(=O)OCC(=O)c2ccccc2Cl)c1 | 36 | -1 | 3 | 2 | 65*
C[C@H](O)C#Cc1ccc2c(c1)O[C@@H](CN(C)C)[C@@H](C)CN([C@H](C)CO)S2(=O)=O | . | . | . | 13 | .
C[C@H](CO)N1C[C@H](C)[C@@H](CN(C)S(=O)(=O)c2ccccc2)Oc2ccc(NC(=O)NC3CCCCC3)cc2CC1=O | . | . | . | -1 | .
COc1cccc(-c2nn(C)c3sc(C(=O)N4CCOCC4)cc23)c1 | -4 | 27* | 0 | -4 | -2
CCCN1[C@@H]2Cn3c(ccc(/C=C/c4ccccc4)c3=O)[C@H]1[C@@H](C(=O)NCc1ccccn1)[C@@H]2CO | . | . | . | -11 | .
O=c1c2ccccc2cnn1Cc1n[nH]c(=S)n1-c1ccc(F)cc1 | -12 | 4 | 0 | -2 | -33
COc1ccc(S(=O)(=O)N(C)C[C@@H]2Oc3c(NC(=O)c4ccc(-c5nccs5)cc4)cccc3C(=O)N([C@H](C)CO)C[C@@H]2C)cc1 | . | . | . | 9 | .
COc1ccc(NC(=O)CSc2nnc(Cn3nnc4ccccc43)n2C)cc1 | . | 3 | . | -2 | .
S=c1[nH]nc(-c2cc(-c3ccccc3)n[nH]2)n1/N=C/c1ccccc1 | 1 | -1 | 0 | 2 | -7
CC(C)[C@H](NC(=O)c1ccco1)C(=O)NCc1ccccc1 | -7 | 5 | -1 | -5 | -18
CO[C@@H]1CN(C)C(=O)c2ccc(NC(=O)Nc3ccccc3F)cc2OC[C@@H](C)N(C(=O)Nc2ccccc2F)C[C@H]1C | . | . | . | 3 | .
C[C@H]1CN([C@@H](C)CO)C(=O)c2cc(-c3ccccc3F)cnc2O[C@H]1CN(C)C(=O)c1cnccn1 | . | . | . | 3 | .
CCCNC(=S)Nc1ccc2nc(-c3ccccn3)c(-c3ccccn3)nc2c1 | -3 | 2 | 0 | 57* | 27
Nc1nc(CN2CCCCCC2)nc(Nc2ccc(F)cc2)n1 | -5 | 8 | -1 | 48* | 5

Screening data (PubChem)
